From article PMC11006913 come the findings set out here.

Residue numbers refer to the chain shown, from its start.

What all share (assay): PBM; 200 nM protein, PBS
Holding throughout (details): dsDNA, one strand shown

Assay [1] deals with T1, NKX2-4 (Homo sapiens, UniProt Q9H2Z4 175-261, P217L).
T1 sequence: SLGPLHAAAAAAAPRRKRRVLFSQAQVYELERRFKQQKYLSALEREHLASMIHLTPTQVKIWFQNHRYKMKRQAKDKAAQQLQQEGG

Assay [2] has as its target T2, NKX2-4 (Homo sapiens, UniProt Q9H2Z4 175-261, T231S).
T2 sequence: T1 sequence with L43P, T57S

In assay [3] the target is T3, NKX2-4 (Homo sapiens, UniProt Q9H2Z4 175-261).
T3 sequence: T1 sequence with L43P

Assay [4] has as its target T4, NKX2-4 (Homo sapiens, UniProt Q9H2Z4 175-261, R246Q).
T4 sequence: T1 sequence with L43P, R72Q

With ACGGCGAC, the binding signal in the assay with NKX2-4 [1] was 9.81 upbm affinity estimate (log intensity, higher = more binding, comparable within an allelic series); with NKX2-4 [2] it was 9.82 upbm affinity estimate (log intensity, higher = more binding, comparable within an allelic series); with NKX2-4 [3], 9.78 upbm affinity estimate (log intensity, higher = more binding, comparable within an allelic series); in the assay with NKX2-4 [4], 9.81 upbm affinity estimate (log intensity, higher = more binding, comparable within an allelic series).
Turning to CCTGGAGC, the binding signal is 9.98 upbm affinity estimate (log intensity, higher = more binding, comparable within an allelic series) in the assay with NKX2-4 [1]; 9.95 upbm affinity estimate (log intensity, higher = more binding, comparable within an allelic series) with NKX2-4 [2]; 9.96 upbm affinity estimate (log intensity, higher = more binding, comparable within an allelic series) with NKX2-4 [3]; 9.94 upbm affinity estimate (log intensity, higher = more binding, comparable within an allelic series) in the assay with NKX2-4 [4].
For the sequence ATTCTTGA, the binding signal with NKX2-4 [1] is 11.5 upbm affinity estimate (log intensity, higher = more binding, comparable within an allelic series); with NKX2-4 [2], 11.7 upbm affinity estimate (log intensity, higher = more binding, comparable within an allelic series); with NKX2-4 [3], 11.2 upbm affinity estimate (log intensity, higher = more binding, comparable within an allelic series); with NKX2-4 [4], 11.7 upbm affinity estimate (log intensity, higher = more binding, comparable within an allelic series).
Regarding CGCCACAA, the binding signal in the assay with NKX2-4 [1] was 9.76 upbm affinity estimate (log intensity, higher = more binding, comparable within an allelic series); with NKX2-4 [2], 9.79 upbm affinity estimate (log intensity, higher = more binding, comparable within an allelic series); with NKX2-4 [3] it was 9.73 upbm affinity estimate (log intensity, higher = more binding, comparable within an allelic series); with NKX2-4 [4], 9.79 upbm affinity estimate (log intensity, higher = more binding, comparable within an allelic series).
For CGATCCCG, the binding signal is 9.54 upbm affinity estimate (log intensity, higher = more binding, comparable within an allelic series) in the assay with NKX2-4 [1]; 9.56 upbm affinity estimate (log intensity, higher = more binding, comparable within an allelic series) with NKX2-4 [2]; 9.59 upbm affinity estimate (log intensity, higher = more binding, comparable within an allelic series) with NKX2-4 [3]; 9.65 upbm affinity estimate (log intensity, higher = more binding, comparable within an allelic series) with NKX2-4 [4].
For the sequence AGAGCACT, the binding signal with NKX2-4 [1] was 12 upbm affinity estimate (log intensity, higher = more binding, comparable within an allelic series); with NKX2-4 [2] it was 12.3 upbm affinity estimate (log intensity, higher = more binding, comparable within an allelic series); in the assay with NKX2-4 [3] it was 11.9 upbm affinity estimate (log intensity, higher = more binding, comparable within an allelic series); in the assay with NKX2-4 [4] it was 12.3 upbm affinity estimate (log intensity, higher = more binding, comparable within an allelic series).
Regarding CAGCCCAG, the binding signal in the assay with NKX2-4 [1] is 9.47 upbm affinity estimate (log intensity, higher = more binding, comparable within an allelic series); with NKX2-4 [2] it was 9.32 upbm affinity estimate (log intensity, higher = more binding, comparable within an allelic series); with NKX2-4 [3], 9.45 upbm affinity estimate (log intensity, higher = more binding, comparable within an allelic series); in the assay with NKX2-4 [4], 9.54 upbm affinity estimate (log intensity, higher = more binding, comparable within an allelic series).
As to CTGCGTCC, the binding signal is 9.76 upbm affinity estimate (log intensity, higher = more binding, comparable within an allelic series) with NKX2-4 [1]; 9.72 upbm affinity estimate (log intensity, higher = more binding, comparable within an allelic series) with NKX2-4 [2]; 9.74 upbm affinity estimate (log intensity, higher = more binding, comparable within an allelic series) with NKX2-4 [3]; 9.78 upbm affinity estimate (log intensity, higher = more binding, comparable within an allelic series) with NKX2-4 [4].
For CTACTTCA, the binding signal is 12.4 upbm affinity estimate (log intensity, higher = more binding, comparable within an allelic series) with NKX2-4 [1]; 12.6 upbm affinity estimate (log intensity, higher = more binding, comparable within an allelic series) in the assay with NKX2-4 [2]; 12.2 upbm affinity estimate (log intensity, higher = more binding, comparable within an allelic series) with NKX2-4 [3]; 12.8 upbm affinity estimate (log intensity, higher = more binding, comparable within an allelic series) with NKX2-4 [4].
In the case of CCGCGGTA, the binding signal is 9.81 upbm affinity estimate (log intensity, higher = more binding, comparable within an allelic series) in the assay with NKX2-4 [1]; 9.73 upbm affinity estimate (log intensity, higher = more binding, comparable within an allelic series) with NKX2-4 [2]; 9.75 upbm affinity estimate (log intensity, higher = more binding, comparable within an allelic series) with NKX2-4 [3]; 9.9 upbm affinity estimate (log intensity, higher = more binding, comparable within an allelic series) in the assay with NKX2-4 [4].
Turning to ATTTAGTG, the binding signal in the assay with NKX2-4 [1] is 11.4 upbm affinity estimate (log intensity, higher = more binding, comparable within an allelic series); with NKX2-4 [2], 11.6 upbm affinity estimate (log intensity, higher = more binding, comparable within an allelic series); with NKX2-4 [3], 11.4 upbm affinity estimate (log intensity, higher = more binding, comparable within an allelic series); in the assay with NKX2-4 [4], 11.5 upbm affinity estimate (log intensity, higher = more binding, comparable within an allelic series).
With AAGAGGGG, the binding signal with NKX2-4 [1] is 11.9 upbm affinity estimate (log intensity, higher = more binding, comparable within an allelic series); with NKX2-4 [2] it was 12.2 upbm affinity estimate (log intensity, higher = more binding, comparable within an allelic series); in the assay with NKX2-4 [3] it was 11.8 upbm affinity estimate (log intensity, higher = more binding, comparable within an allelic series); in the assay with NKX2-4 [4], 12.1 upbm affinity estimate (log intensity, higher = more binding, comparable within an allelic series).
As to TACTTCAA, the binding signal with NKX2-4 [1] is 12.5 upbm affinity estimate (log intensity, higher = more binding, comparable within an allelic series); with NKX2-4 [2], 12.9 upbm affinity estimate (log intensity, higher = more binding, comparable within an allelic series); with NKX2-4 [3], 12.4 upbm affinity estimate (log intensity, higher = more binding, comparable within an allelic series); in the assay with NKX2-4 [4], 13 upbm affinity estimate (log intensity, higher = more binding, comparable within an allelic series).
For the sequence AAAGAGGC, the binding signal with NKX2-4 [1] was 11.7 upbm affinity estimate (log intensity, higher = more binding, comparable within an allelic series); in the assay with NKX2-4 [2] it was 11.9 upbm affinity estimate (log intensity, higher = more binding, comparable within an allelic series); with NKX2-4 [3], 11.6 upbm affinity estimate (log intensity, higher = more binding, comparable within an allelic series); with NKX2-4 [4], 11.9 upbm affinity estimate (log intensity, higher = more binding, comparable within an allelic series).
Regarding CCGAGACG, the binding signal is 9.51 upbm affinity estimate (log intensity, higher = more binding, comparable within an allelic series) in the assay with NKX2-4 [1]; 9.47 upbm affinity estimate (log intensity, higher = more binding, comparable within an allelic series) with NKX2-4 [2]; 9.47 upbm affinity estimate (log intensity, higher = more binding, comparable within an allelic series) in the assay with NKX2-4 [3]; 9.44 upbm affinity estimate (log intensity, higher = more binding, comparable within an allelic series) in the assay with NKX2-4 [4].
